This passage reports growth results from PubChem BioAssay (NCI).

About 83,000 compounds went through this panel and 20% of them were active in at least one assay; those are over-represented in the sample as a whole.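 Each cell line was grown in a 96-well plate and treated with one concentration of compound for 48 hours. Values below 10 were considered active.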 A number with no mark means an inactive call. Activity calls are given as the source filed them.

The subject of this experiment is HL-60(TB) leukemia. Briefly: NCI-60 one-dose screen, 48 h (100 = growth as untreated, 0 = no growth, -100 = all killed). The settings on record: 10 µM unless noted.
For `CCN(CC)C(=O)C1=C(C)NC(=O)NC1c1ccc2c(c1)OCO2` (stereo not given), the growth was 101%.
The value for `COc1cc(NC(=O)NCc2ccco2)ccc1-c1ccc(NC(=O)NCc2ccco2)cc1OC` was 57.4%; that for `NC(=N\N=C\c1ccccc1O)/C(N)=N/N=C/c1ccccc1O` was 69.5%; that for `C/C=C/C1OCC(CC)C(CCC)O1` (stereo not given) was 88.1%.
`Brc1ccc(/C=C(/C2=NCCN2)n2ccc3ccccc32)cc1`: the growth is 26.2%.
The value for `N#Cc1c(N2CCOCC2)nc2sc3cc(Cl)ccc3n2c1=N` was 107%.
The value for `COc1cccc(-c2nn(C(C)(C)C)cc2-c2ccnc(NCCCNS(=O)(=O)c3ccc(C)cc3)c2)c1` was 105%.
With `COc1ccc(/C=N/NC(=O)Cn2nnc3ccccc32)cc1`, the growth is 105%.
The value for `COc1cc(-c2nc(NC(C)=O)sc2-c2ccnc(NCCNS(=O)(=O)c3ccccc3)n2)ccc1Cl` was -22.3% (active); that for `Fc1ccc(Nc2nc(Nc3ccc(-c4nc5ccccc5[nH]4)cc3)nc(N3CCCC3)n2)cc1` was 5.97% (active).
For the molecule `COc1ccc2cnc(N)c(C#Cc3cc(C(=O)Nc4ccc(CN5CCN(C)CC5)c(C(F)(F)F)c4)cnc3C)c2c1`, the growth is 95%.
Then `Cc1c(C(=O)Nc2nc3ccccc3[nH]2)cnn1-c1ccccn1`, with 58.5%.
Then `CCC1=CC2CN(C1)Cc1c([nH]c3ccccc13)[C@@](C(=O)OC)(c1cc3c(cc1OC)N(C)[C@H]1[C@@](O)(C(=O)OC)[C@H](OC(C)=O)[C@]4(CC)C=CCN5CC[C@]31[C@@H]54)C2` (stereo not given in full), with -15.6% (active); and `COc1cc2nnc3c4cccnc4[nH]c3c2cc1OC`, with -54.3% (active).
Then `CCCCOC(=O)c1cccc([N+](=O)[O-])c1`, with 142%.
Take `O=C1Nc2ccc(Cl)cc2/C1=N/c1nc(-c2ccc(Cl)cc2)cs1`: the growth was -32.4% (active).
With `C=CC(CC(c1ccccc1)(c1ccccc1)c1ccccc1)N(CC)CC` (stereo not given), the growth was 71.5%.
Then `COc1cc2c(cc1OCCCCCOc1ccc(-n3c(C)nc4ccccc4c3=O)cc1)N=C[C@@H]1CCCN1C2=O`, with -33.8% (active).
`Cc1ccc(S(=O)(=O)N/N=C/C2(c3ccccc3)CC2)cc1`: the growth was 98.7%.
Then `C/C(=C(/c1ccc(O)cc1)c1ccc(OCCN2CCCC2)cc1)c1ccccc1`, with 45.1%; and `COc1ccc(/C(=C\c2ccc3c(c2)OCO3)C(=O)Nc2nc3ccccc3s2)cc1`, with 101%; and `CC/C(=C(/c1ccc(Cl)cc1)c1ccc(OCCCN(C)C)cc1)c1ccc(OC)cc1`, with 46.2%.
As for `Cc1ccc2c(c1)=C/C(=C\c1cc(-c3ccccc3)oc1O)C(=O)N=2`, the growth was 98%.
Regarding `COc1ncc2cc1NS(=O)(=O)c1cccc(c1)C(=O)NCC1=CC=C(S1)c1ncnc3c1SC2=C3C`, the growth was -10.8% (active).
Then `Nc1nc(-c2ccccc2Br)nn1-c1nc2ccccc2s1`, with 99.3%; and `C=C(C)[C@@H]1C/C=C(\COC(=O)[C@H](OC(C)=O)C(NC(=O)c2ccccc2)c2ccccc2)CC[C@H]2O[C@]2(C)CC/C=C(\C)CC1` (stereo not given in full), with 29.9% [5 µM]; and `O=C(O)c1nn(-c2ccc(Cl)cc2)nc1N1CCCC1`, with 97%.
For the molecule `CC1OC(Oc2c(-c3ccc(O)c(O)c3)oc3cc(O)cc(O)c3c2=O)C(O)C(O)C1O` (stereo not given), the growth was 106%.
The value for `O=S(=O)(Nc1ccc2ccccc2c1)N1CCCCC1` was 85.1%.
Take `CC1=NC2=Nn3c(c4cnn(-c5ccccc5)c4n/c3=N\N)NN2C(c2ccccc2)=C1`: the growth is 106%.
The value for `CSc1ccc(OC(C)=O)cc1C` was 97.7%; that for `CC1CCCCN1S(=O)(=O)c1ccc(CN=C=S)cc1` (stereo not given) was 75.9%.
The value for `c1cc2c(ccc3[nH]c(-c4ccc5[nH]ncc5c4)c4c(c32)CCCC4)n1` was 9.65% (active); that for `CC/C=C\C/C=C/C=C1/C(=O)C=C[C@@H]1C/C=C\CCCC(=O)OC` was 8.98% (active); that for `CCOC(=O)n1cc(-c2nonc2-c2cn(C)c3ncccc23)c2cc(F)ccc21` was 92.8%.
Regarding `CCOC(=O)N1C=CC2C=CC1C1C=CC=CC2N1C(=O)OCC` (stereo not given), the growth is 104%.
Consider `C=CCNc1ccccc1`, for which the growth is 125%.
Then `COc1ccc(-c2nn(C(=O)NCCN(C)C)cc2-c2ccncc2)cc1Cl`, with 10.2%; and `Cc1cc(N2CCCC2)nc(N(CCCNc2ccnc3cc(Cl)ccc23)Cc2ccccn2)n1`, with 23.4%; and `CC(/C=N/NC(=O)c1cc(-c2ccco2)[nH]n1)=C\c1ccccc1`, with 99%.
